{
  "source": "PubChem BioAssay (NCI)",
  "note": "The panel holds about 83,000 compounds, 20% with a hit somewhere; the sample as a whole holds those more often.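 Activity criterion: percent growth below 10, measured after cells in 96-well plates were exposed to a single compound concentration for 48 hours.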 The source made the active and inactive calls.",
  "data": [
    {"tested_on": "MDA-MB-435 melanoma", "assay": "NCI-60 one-dose screen, 48 h (100 = growth as untreated, 0 = no growth, -100 = all killed)", "conditions": "10 µM", "protocol": "Growth inhibition of the MDA-MB-435 human Melanoma tumor cell line is measured as a screen for anti-cancer activity. Cells are grown in 96 well plates and exposed to the test compound for 48 hours. Compounds are tested at a single concentration, which is 10^-5 M for most compounds. The reported endpoint is percent growth (GI% or GIPRCNT), where numbers from 0 - 100% represent growth inhibition, and numbers from -100% - 0 represent cell death. For example, a value of 40 represents 60% growth inhibition. A value of 0 means no net growth occurred over the course of the experiment. A value of -40 indicates 40% of cells at the beginning of the experiment died by the end of the experiment. A value of -100 means all cells are dead at the end of the experiment.\nNCI-60 Human Tumor Cell Lines Screen was performed using the standard one-dose NCI protocol, which is described in more detail at https://dtp.cancer.gov/discovery_development/nci-60/default.htm.\nCompounds with GIPRCNT values below 10 were considered active. Activity score was based on GIPRCNT using the following formula: […]\nScore is 0 for GIPRCNT values of 100 or above, 50 for GIPRCNT values of 0, and 100 for GIPRCNT values of -100.", "values": [
      {"molecule": "COc1cc(-c2cc(/C=C/C(=O)c3ccc(F)c(F)c3)[nH]n2)cc(OC)c1OC", "growth": "51.7% (inactive)"},
      {"molecule": "COc1cc(-c2nc(-c3nnc(-c4ccccc4Cl)o3)c3ccccn23)cc(OC)c1OC", "growth": "100% (inactive)"},
      {"molecule": "FC(F)(F)c1ccc2nc(-c3nc(-c4ccccc4)n4ccccc34)[nH]c2c1", "growth": "87.5% (inactive)"},
      {"molecule": "COc1ccc2c(c1)N(CCO)C1=C(C(=O)OC1)C2c1ccccc1", "note": "(stereo not given)", "growth": "-62.9% (active)"},
      {"molecule": "COc1cc(-c2cc(/C=C3\\C(=O)Nc4ccccc43)[nH]n2)cc(OC)c1OC", "growth": "38.7% (inactive)"},
      {"molecule": "ClC(Cl)(Cl)c1nc2nccnc2[nH]1", "growth": "102% (inactive)"},
      {"molecule": "COc1ccccc1CNCCN1C(=O)c2ccc3c4c(ccc(c24)C1=O)C(=O)N(CCNCc1ccccc1OC)C3=O", "growth": "-80.2% (active)"},
      {"molecule": "COc1cc(-c2cc(/C=C/C(=O)c3ccc(Cl)c(Cl)c3)[nH]n2)cc(OC)c1OC", "growth": "43% (inactive)"},
      {"molecule": "CCN(CC)CCCC(C)Nc1nc(-c2ccc(OC)cc2)nc2cc(Cl)ccc12", "note": "(stereo not given)", "growth": "35% (inactive)"},
      {"molecule": "COc1ccc(-c2nc(-c3nc4ccc(Cl)cc4[nH]3)c3ccccn23)cc1", "growth": "58.3% (inactive)"},
      {"molecule": "N#CC1=C(Nc2ccccc2Cl)SC(c2ccccc2O)NC1=O", "note": "(stereo not given)", "growth": "120% (inactive)"},
      {"molecule": "COc1ccc(-c2nn(-c3cccc(NC(=O)c4cccc(C(F)(F)F)c4)c3)cc2-c2ccncc2)cc1Cl", "growth": "-67.9% (active)"},
      {"molecule": "CC(=O)[C@H]1CC[C@H]2[C@@H]3CCC4=CC(=O)C=C[C@]4(C)[C@H]3CC[C@]12C", "growth": "98.7% (inactive)"},
      {"molecule": "CCOC(=O)N/N=C\\C(C)=N\\NC(=O)OCC", "growth": "88.8% (inactive)"},
      {"molecule": "COc1cc(C2CC(c3ccc(Nc4ccnc5cc(Cl)ccc45)cc3)=NN2c2ccc(Cl)cc2)cc(OC)c1OC", "note": "(stereo not given)", "growth": "8.05% (active)"},
      {"molecule": "COc1cc(Cl)cc(-c2nn(-c3cccc(NC(=O)c4ccc(N5CCOCC5)c(C(F)(F)F)c4)c3)cc2-c2ccncc2)c1", "growth": "63.4% (inactive)"},
      {"molecule": "CN(C)CCOc1nc2ccccc2c2c1-c1ccc(Cl)cc1C2=O", "growth": "-41.6% (active)"},
      {"molecule": "CCCCN(CCCC)c1cc(C(=O)CCCCCN)c2ccccc2n1", "growth": "-52.1% (active)"},
      {"molecule": "N#Cc1ncc(-c2ccc(C(F)(F)F)cc2)c(NCc2cc(C(F)(F)F)cc(C(F)(F)F)c2)n1", "growth": "12.2% (inactive)"},
      {"molecule": "CCOC(=O)N1C/C(=C/c2ccc(Cl)cc2)C(=O)/C(=C/c2ccc(Cl)cc2)C1", "growth": "38.4% (inactive)"},
      {"molecule": "CCCCCCNC(=O)Oc1ccc(/C(=C(/CC)Cc2ccccc2)c2ccc(OCCN3CCCCC3)cc2)cc1", "growth": "89% (inactive)"},
      {"molecule": "N=c1c2c(-c3ccccc3)c(-c3ccccc3)n(Cc3ccccc3)c2ncn1CCCO", "growth": "34.2% (inactive)"},
      {"molecule": "CCN(CC)CCCOCCCNc1cc(OC)cc2cccnc12", "growth": "112% (inactive)"},
      {"molecule": "CC[C@H]1CCC/C=C/[C@@H]2C[C@H](O)C[C@H]2[C@H](O)/C=C/C(=O)O1", "growth": "5.71% (active)"},
      {"molecule": "COc1ccc(-c2nc3sc(-c4ccc(OC)cc4)c(-c4ccc(OC)cc4)n3c2/C=C/c2ccc(C(C)C)cc2)cc1", "growth": "98.7% (inactive)"},
      {"molecule": "COC(=O)c1ccc(=O)oc1", "growth": "106% (inactive)"},
      {"molecule": "COc1ccc(-c2csc(NC(=O)CSc3nc(C)c(-c4ccccc4)n3Nc3ccccc3)n2)cc1", "growth": "56.1% (inactive)"},
      {"molecule": "CC(=O)c1nc2ccccc2n1CCN1CCN(C)CC1", "growth": "-80.2% (active)"},
      {"molecule": "CCN(CCCCCCCCCCN1CC(=O)N(CCCCCCCCCCN(CC)Cc2ccccc2OC)CC1=O)Cc1ccccc1OC", "growth": "-72% (active)"},
      {"molecule": "Clc1ccc(-c2cn(-c3ccccc3)c(-c3ccccc3)n2)c(Cl)c1", "growth": "-37.2% (active)"},
      {"molecule": "CCN(CC)CCC(CNc1c(C)cnc2cc(Cl)ccc12)c1ccc(Cl)c(Cl)c1", "note": "(stereo not given)", "growth": "0.88% (active)"},
      {"molecule": "CCN(CC)CCSCCCNc1c2ccc(Cl)cc2nc2ccc(OC)cc12", "growth": "-94.7% (active)"},
      {"molecule": "COc1cc(/C=N/NC(=O)c2ccccc2Nc2ccnc(C(F)(F)F)c2)ccc1O", "growth": "106% (inactive)"},
      {"molecule": "COc1cc2nc(Nc3cccc(C(=O)O)c3)nc(N)c2cc1OC", "growth": "107% (inactive)"},
      {"molecule": "Cc1cc(N(CCCNc2ccnc3cc(Cl)ccc23)Cc2ccc3c(c2)OCO3)nc(N2CCOCC2)n1", "growth": "-13.6% (active)"},
      {"molecule": "Cc1ccc(NC(=O)CSc2nc3ccccc3c(=O)n2CCc2ccccc2)c(C(=O)O)c1", "growth": "97.3% (inactive)"},
      {"molecule": "COc1cc(NC(=O)CSc2nc3ccccc3c(=O)n2CCc2ccccc2)cc(OC)c1OC", "growth": "32.1% (inactive)"},
      {"molecule": "COc1ccc2c(c1)C(=O)c1c-2c(OCCN2CCCCC2)nc2ccc(OC)cc12", "growth": "23.9% (inactive)"},
      {"molecule": "CC1(C)N=C(N)N=C(N)N1c1ccc(CCc2ccccc2)c(Cl)c1", "growth": "16.2% (inactive)"},
      {"molecule": "COc1cc(-c2nnc(-c3c(-c4ccc(F)cc4)nc4ccccn34)o2)cc(OC)c1OC", "growth": "93.5% (inactive)"}
    ]}
  ]
}
